From PubChem BioAssay AID1159580 (chemical genetic matrix, 2015)
Screen size: about 5,500 compounds; about 2,000 (36%) were called active. Roughly 18% stayed inconclusive and do not appear here. No stated cut-off is given here; in the data, active means normalized growth mostly below about 0.91 (no sharp cut-off); inconclusive means no clear call, values can overlap the other calls; inactive means mostly above about 0.92. This is one part of the list.

Experiment: chemical genetic growth profiling, strain panel (AID 1159580);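 further: tested at 20 µM; growth read once vehicle control cultures reached saturation at 30 °C; 1 = growth at the plate median or of vehicle wells; lower values mean less growth of the strain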
Settings: S. cerevisiae deletion strains, growth OD
[1] = locus YHR030C, strain SLT2, active compounds read low
[2] = locus YHR079C, strain IRE1, active compounds read low
[3] = locus YJL095W, strain BCK1, active compounds read low
[4] = locus YJR066W, strain TOR1, active compounds read low
[5] = locus YLR113W, strain HOG1, active compounds read low
[6] = locus YNL183C, strain NPR1, active compounds read low
[7] = locus YOR231W, strain MKK1, active compounds read low
[8] = locus YPL256C, strain CLN2, active compounds read low

Measured: normalized growth

CC1(O)CC2C(CC1O)C2(C)C (stereo unspecified)
inactive: locus YAL021C, strain ccr4, active compounds read low 0.988 | locus YAL026C, strain drs2, active compounds read low 1 | locus YAL030W, strain snc1, active compounds read low 0.99 | locus YBL061C, strain skt5, active compounds read low 0.988 | locus YBR009C, strain hhf1, active compounds read low 1.04 | locus YBR023C, strain chs3, active compounds read low 0.999 | locus YBR171W, strain sec66, active compounds read low 0.998 | locus YBR231C, strain swc5, active compounds read low 0.993 | locus YBR279W, strain paf1, active compounds read low 0.995 | locus YCL011C, strain gbp2, active compounds read low 1 | locus YCL016C, strain dcc1, active compounds read low 1.01 | locus YCL069W, strain vba3, active compounds read low 1 | locus YCR088W, strain abp1, active compounds read low 0.997 | locus YDL005C, strain med2, active compounds read low 0.995 | locus YDL040C, strain nat1, active compounds read low 0.999 | locus YDR001C, strain nth1, active compounds read low 1.01 | locus YDR069C, strain doa4, active compounds read low 1.02 | locus YDR137W, strain rgp1, active compounds read low 1 | locus YDR159W, strain sac3, active compounds read low 1 | locus YDR195W, strain ref2 0.988 | locus YDR297W, strain sur2, active compounds read low 1.01 | locus YDR334W, strain swr1, active compounds read low 1 | locus YDR335W, strain msn5, active compounds read low 1 | locus YDR392W, strain spt3, active compounds read low 1 | locus YEL003W, strain gim4, active compounds read low 1.01 | locus YEL037C, strain rad23, active compounds read low 1 | locus YEL061C, strain CIN8 (second series), active compounds read low 0.999 | locus YER015W, strain faa2, active compounds read low 0.995 | locus YER016W, strain bim1, active compounds read low 0.998 | locus YER111C, strain swi4, active compounds read low 0.989 | locus YER155C, strain BEM2 (second series), active compounds read low 1 | locus YFR010W, strain ubp6, active compounds read low 0.997 | locus YGL167C, strain pmr1, active compounds read low 1.01 | locus YGL173C, strain kem1, active compounds read low 0.999 | locus YGL227W, strain vid30, active compounds read low 0.99 | locus YGL240W, strain doc1, active compounds read low 1.01 | locus YGL253W, strain hxk2, active compounds read low 1 | locus YHR013C, strain ard1, active compounds read low 1 | locus YHR027C, strain rpn1, active compounds read low 0.995 | [1] 1.04 | [2] 1.03 | locus YHR142W, strain chs7, active compounds read low 1.01 | locus YJL092W, strain hpr5, active compounds read low 1 | locus YJL095W, strain BCK1 (second series), active compounds read low 0.996 | [3] 0.993 | locus YJL115W, strain asf1, active compounds read low 0.996 | locus YJL129C, strain trk1, active compounds read low 1 | locus YJL154C, strain vps35, active compounds read low 0.994 | locus YJL164C, strain tpk1, active compounds read low 0.998 | locus YJL166W, strain qcr8, active compounds read low 1 | locus YJL187C, strain SWE1, active compounds read low 0.995 | [4] 0.989 | locus YKL160W, strain elf1, active compounds read low 0.994 | locus YKR026C, strain gcn3, active compounds read low 0.994 | locus YKR091W, strain srl3, active compounds read low 1 | locus YLL001W, strain dnm1, active compounds read low 1 | locus YLL026W, active compounds read low 0.998 | locus YLL041C, strain sdh2, active compounds read low 0.991 | locus YLR027C, strain aat2, active compounds read low 1 | [5] 0.976 | locus YLR221C, strain rsa3, active compounds read low 0.999 | locus YLR258W, strain gsy2, active compounds read low 0.982 | locus YLR262C, strain YPT6 (second series), active compounds read low 1.02 | locus YLR320W, strain mms22, active compounds read low 0.994 | locus YLR342W, strain FKS1, active compounds read low 1 | locus YLR357W, strain rsc2, active compounds read low 0.969 | locus YLR370C, strain arc18, active compounds read low 1.01 | locus YLR384C, strain iki3, active compounds read low 0.971 | locus YML120C, strain ndi1, active compounds read low 1 | locus YMR058W, strain fet3, active compounds read low 0.999 | locus YMR125W, strain sto1, active compounds read low 0.988 | locus YMR129W, active compounds read low 0.995 | locus YMR205C, strain PFK2, active compounds read low 0.998 | locus YMR231W, strain pep5, active compounds read low 1.01 | locus YNL071W, strain lat1, active compounds read low 1 | [6] 0.935 | locus YNL209W, strain ssb2, active compounds read low 1.01 | locus YNL248C, strain rpa49, active compounds read low 1 | locus YNL322C, strain KRE1 (second series), active compounds read low 0.981 | locus YNR049C, strain mso1, active compounds read low 0.985 | locus YOR001W, strain rrp6, active compounds read low 1.01 | locus YOR070C, strain gyp1, active compounds read low 0.997 | locus YOR080W, strain dia2, active compounds read low 1 | locus YOR083W, strain WHI5, active compounds read low 0.999 | locus YOR106W, strain vam3, active compounds read low 0.992 | [7] 1.03 | locus YOR265W, strain rbl2, active compounds read low 1.01 | locus YOR270C, strain vph1, active compounds read low 1.03 | locus YOR290C, strain snf2, active compounds read low 1.01 | locus YPL051W, strain arl3, active compounds read low 1 | locus YPL078C, strain atp4, active compounds read low 0.999 | locus YPL106C, strain sse1, active compounds read low 1.01 | locus YPL240C, strain hsp82, active compounds read low 0.998 | [8] 1.02

CCOC(=O)C1C(c2c(F)cccc2Cl)C(C(=O)OCC)C(O)(C(F)(F)F)NC1(O)C(F)(F)F (stereo unspecified)
inactive: locus YAR019C, strain CDC15, active compounds read low 0.984 | locus YBL105C, strain PKC1, active compounds read low 0.988 | locus YBR135W, strain CKS1, active compounds read low 0.994 | locus YBR136W, strain MEC1, active compounds read low 0.979 | locus YBR160W, strain CDC28, active compounds read low 0.993 | locus YDL017W, strain CDC7, active compounds read low 0.99 | locus YDL028C, strain MPS1, active compounds read low 0.993 | locus YDL101C, strain DUN1, active compounds read low 0.983 | locus YDL108W, strain KIN28, active compounds read low 0.994 | locus YDL132W, strain cdc53, active compounds read low 0.993 | locus YDL214C, strain PRR2, active compounds read low 0.986 | locus YDR052C, strain DBF4, active compounds read low 0.99 | locus YDR054C, strain cdc34, active compounds read low 0.985 | locus YDR226W, strain ADK1, active compounds read low 0.992 | locus YDR477W, strain SNF1, active compounds read low 0.998 | locus YER123W, strain YCK3, active compounds read low 0.966 | locus YER133W, strain GLC7, active compounds read low 0.988 | locus YFL009W, strain cdc4, active compounds read low 0.991 | locus YFL029C, strain CAK1, active compounds read low 0.981 | locus YFR003C, strain YPI1, active compounds read low 0.992 | locus YFR019W, strain FAB1, active compounds read low 0.942 | locus YFR028C, strain CDC14, active compounds read low 0.991 | locus YGR040W, strain KSS1, active compounds read low 0.994 | locus YGR052W, strain FMP48, active compounds read low 1.05 | locus YGR092W, strain DBF2, active compounds read low 1 | [1] 0.964 | [2] 0.971 | locus YHR082C, strain KSP1, active compounds read low 0.994 | locus YHR205W, strain SCH9, active compounds read low 0.965 | locus YIL147C, strain SLN1, active compounds read low 0.987 | [3] 0.982 | locus YJL128C, strain PBS2, active compounds read low 0.965 | locus YJL157C, strain FAR1, active compounds read low 0.994 | locus YJR016C, strain ILV3, active compounds read low 0.996 | locus YJR066W, strain TOR1 (second series), active compounds read low 0.951 | [4] 0.969 | locus YKL048C, strain ELM1, active compounds read low 0.988 | locus YKL067W, strain YNK1, active compounds read low 0.987 | locus YKL101W, strain HSL1, active compounds read low 0.989 | locus YKL193C, strain SDS22, active compounds read low 0.99 | locus YKL203C, strain TOR2, active compounds read low 1.06 | [5] 0.926 | locus YLR133W, strain CKI1, active compounds read low 0.985 | locus YLR403W, strain SFP1, active compounds read low 0.986 | locus YML070W, strain DAK1, active compounds read low 0.987 | locus YMR001C, strain CDC5, active compounds read low 0.99 | locus YMR205C, strain PFK2 (second series), active compounds read low 0.997 | locus YMR277W, strain FCP1, active compounds read low 0.991 | locus YNL006W, strain LST8, active compounds read low 0.996 | locus YNL020C, strain ARK1, active compounds read low 0.994 | locus YNL161W, strain CBK1, active compounds read low 0.991 | [6] 0.977 | locus YNL207W, strain RIO2, active compounds read low 0.992 | locus YNL222W, strain SSU72, active compounds read low 0.996 | locus YNL307C, strain MCK1 (second series), active compounds read low 0.986 | locus YOL078W, strain AVO1, active compounds read low 0.998 | locus YOL136C, strain PFK27, active compounds read low 0.979 | locus YOR061W, strain CKA2, active compounds read low 0.996 | locus YOR119C, strain RIO1, active compounds read low 1.03 | [7] 1 | locus YOR329C, strain SCD5, active compounds read low 0.986 | locus YPL031C, strain PHO85, active compounds read low 0.99 | locus YPL153C, strain RAD53, active compounds read low 0.992 | locus YPL204W, strain HRR25, active compounds read low 0.984 | locus YPL209C, strain IPL1, active compounds read low 0.988 | [8] 0.935 | locus YPR025C, strain CCL1, active compounds read low 0.986 | locus YPR106W, strain ISR1, active compounds read low 0.991 | locus YPR111W, strain DBF20, active compounds read low 0.984 | strain NNK1, active compounds read low 0.987 | strain TSCII, active compounds read low 0.995

CN1CC[C@@]2(C)c3cc(O)ccc3N(C)C12 (stereo partly specified)
inactive: locus YAL040C, strain CLN3, active compounds read low 0.971 | locus YCL061C, strain MRC1 (second series), active compounds read low 0.995 | locus YDR150W, strain NUM1, active compounds read low 0.977 | locus YDR363W, strain ESC2, active compounds read low 1.02 | locus YER002W, strain NOP16, active compounds read low 0.998 | locus YGR078C, strain PAC10, active compounds read low 0.982 | locus YGR229C, strain SMI1, active compounds read low 1.03 | locus YJR075W, strain HOC1, active compounds read low 1.01 | locus YMR263W, strain SAP30, active compounds read low 0.993 | locus YMR307W, strain GAS1, active compounds read low 1.02 | locus YNL153C, strain GIM3, active compounds read low 0.941 | locus YNL175C, strain NOP13, active compounds read low 0.989 | locus YNL197C, strain WHI3, active compounds read low 0.969 | locus YNL224C, strain SQS1, active compounds read low 1.02 | locus YOR083W, strain WHI5 (second series), active compounds read low 0.975 | locus YPL055C, strain LGE1, active compounds read low 0.985
